# Shown are actives, neighbours in structure and some others; about 2.2% of the full set was active somewhere.
# RTF Ca sens act = cardiac RTF calcium sensitivity activators, primary screen, biochemical, IANBD-TnC fluorescence, EC20 calcium; AID 493008, 2010; activation, % at 7.2 µM; Troponin I, cardiac muscle (Homo sapiens) + Troponin T, cardiac muscle (Homo sapiens) + …; IANBD-labeled TnC RTF fluorescence at EC20 calcium; 0% EC20 calcium, 100% full calcium; hit rate 0.24% among 340,000;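 active means activation above the mean over all tested compounds plus 3 SD, cut at about 30% in these data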;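 further: rise in fluorescence read as greater calcium sensitivity of cardiac thin filaments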
# CRFBP-R2 agonist = agonists of CRF-BP/CRF-R2 complex, primary screen, cell-based, HEK293, calcium dye fluorescence, uHTS; CRF-binding protein / CRF receptor 2 complex (human); calcium dye fluorescence (FLIPR); percent of saturating CRF peptide response; activation, % at 13.2 µM; hit rate 0.46% among 350,000; AID 588473, 2011;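 active means activation of at least 50%, plus an integration ratio under a set limit after plate pattern correction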;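 further: plate controls were neutral control wells without compound for no effect and CRF at EC100 for full effect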
# RTF Ca sens inh = cardiac RTF calcium sensitivity inhibitors, primary screen, biochemical, IANBD-TnC fluorescence, EC70 calcium; Troponin I, cardiac muscle (Homo sapiens) + Troponin T, cardiac muscle (Homo sapiens) + …; IANBD-labeled cardiac RTF, Ca2+ fluorescence; inhibition, % at 7.15 µM; AID 493244, 2011; hit rate 0.12% among 340,000;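 active means inhibition above the mean inhibition of all tested compounds plus 3 SD, cut at about 17% in these data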;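 further: assay run at fixed EC70 calcium of 1.6 mM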
# Myeloid diff MLP = induction of myeloid progenitor differentiation, primary screen, cell-based, flow cytometry, MLPCN library | ER-HoxA9 myeloid progenitors, lysozyme-GFP differentiation | calls only at 10 µM | hit rate 1% among 360,000;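 active means normalized GFP-positive differentiation at or above the plate's own cutoff, the solvent-only control mean plus 3 SD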;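 further: cells exposed to compound for four days before flow analysis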
# CRFR2-BP antag = antagonists of CRF-BP/CRF-R2 complex, primary screen, cell-based, HEK293, calcium dye fluorescence, uHTS | hit rate 0.59% among 350,000 | CRF-induced calcium fluorescence | AID 588475, 2011 | inhibition, % at 11.8 µM;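 active means inhibition of the ligand-induced calcium signal above about 50% at the single tested concentration, limit read from the data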
# * marks the source's active call; other numbers are inactive results; i = inactive; ? = inconclusive; . = no result given; + = active, no number.
SMILES,RTF Ca sens act,CRFBP-R2 agonist,RTF Ca sens inh,Myeloid diff MLP,CRFR2-BP antag
N#CC1=C(N)N(c2ccc(F)cc2)C2=C(C1c1ccc(O)cc1)S(=O)(=O)CC2 (stereo not drawn),8,-2,-16,+,-2
CCOC(=O)N1CCN(C(=O)CSc2nnc(-c3ccc(C(C)(C)C)cc3)o2)CC1,0,-2,-6,i,89*
S=C(NCc1ccccc1)NC1CCCCC1,0,-2,-2,+,21
c1ccc(C(c2ccccc2)N2CCN(Cc3nnnn3C3CCCC3)CC2)cc1,2,-1,4,i,22
COc1ncnc2c1NC1=C(S2)C(=NCCC(=O)O)CC(C)(C)C1,28,11,-29,i,0
COc1cc(S(=O)(=O)Nc2ccc(C)cc2)ccc1N=Cc1c(C)c(C#N)c(=O)n(C)c1O,.,80*,.,i,-102
O=C(O)c1cc2ccccc2cc1Nc1ccccc1,1,0,4,i,12
CCOC(=O)c1nn(-c2ccc(Cl)cc2)c2nnc(Cc3ccccc3)c(=O)n12,-5,-1,-3,i,3
O=C(C1=C[C@@H](c2ccc(C(F)(F)F)cc2)C[C@@H](OCCCCO)O1)N1CCN(Cc2ccc3c(c2)OCO3)CC1,0,0,-1,i,-15
O=C(Nc1nnc(-c2cccs2)o1)c1cccc(C(F)(F)F)c1,3,81*,-5,i,24
O=C(c1cccc(OC2CCN(Cc3cccc(OCCO)c3)CC2)c1)N1CCCC1,1,2,2,+,6
CNC(=S)NCCc1c[nH]c2ccc(OC)cc12,-2,0,-2,i,2
CCCNC(=O)Cn1c(=O)/c(=C\c2ccc(-c3ccc([N+](=O)[O-])cc3)o2)s/c1=C\C(=O)C(C)(C)C,23,356*,-55,+,-443
COc1ccc(OC)c(CC(=O)Nc2ccc3c(c2)CCC3)c1,-5,0,2,i,11
Fc1ccc(Oc2ccnc(Cl)n2)c(Cl)c1,.,-1,.,.,53*
Cc1cccc(N=Nc2c(O)[nH]c3ccc(Br)cc23)c1,15,3,-8,i,-3
O=C(CCS(=O)(=O)c1ccc(Cl)cc1)Nc1nc(-c2ccncc2)cs1,-8,1,-9,?,-24
CC(C)CNS(=O)(=O)c1cc2c3c(c1)CCC(=O)N3CCC2,0,-1,6,i,4
CNc1nc(NCc2ccccc2)c2ccccc2n1,2,-1,-2,.,9
COc1ccccc1NC(=O)c1nc(S(=O)(=O)Cc2ccccc2)ncc1Cl,-2,0,2,?,51*

# Screens (PubChem)
